IL1B secr inh = inhibitors of inflammasome signaling (IL-1 beta secretion) | AID 743279 | activity change, % at 57.5 µM | actives 4.7% (n = 360,000) | THP-1 LPS/ATP IL-1B secretion, AlphaLISA, 16 h; hits give low values; in the data active = activity change below about -50%; inconclusive = mostly about -30% to -49%
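THP-1 cells pretreated 1 hr with compounds (up to 57.5 uM final), then stimulated with LPS (250 ng/mL final) plus ATP (1.25 mM final); secreted IL-1B measured by AlphaLISA after 16 hr, decreased signal indicating inhibition.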
ELG1 DNA repair = blocks ELG1-dependent DNA repair in HEK293T cells; HEK293T ELG1-luciferase reporter, luminescence, 16 h; DNA damage induced by 5-fluorouridine; Potency, µM (highest dose often 46.1 µM), for the others: top-dose activity change, negative = inhibition, most hits filed as inhibitors; actives 2.3% (n = 330,000); AID 504467; also: potency is read from the fitted curve at half-maximal effect; nearly all actives have a fitted effect of over 55% in size
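Cells (2,000 per well) received 5-fluorouridine plus test compound or DMSO and were incubated 16 hr at 37 °C, 5% CO2. Luciferase activity was read by luminescence 30 min after ONE-Glo addition; signal suppression marked inhibition of damage-induced ELG1 function.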
RORgamma inh = blocks mouse ROR gamma transcriptional activity. P51450. Drosophila S2 Gal4-RORgamma UAS-luciferase reporter, 20 h. Potency, µM (doses to about 53.6 µM), without a hit: top-dose activity change, negative = inhibition, usual class: inhibitors. actives 5.4% (n = 310,000). AID 2551; also: potency is read from the fitted curve at half-maximal effect; nearly all actives have a fitted effect of over 60% in size
Target sequence (P51450 whole entry, looked up, the tested form may be a part): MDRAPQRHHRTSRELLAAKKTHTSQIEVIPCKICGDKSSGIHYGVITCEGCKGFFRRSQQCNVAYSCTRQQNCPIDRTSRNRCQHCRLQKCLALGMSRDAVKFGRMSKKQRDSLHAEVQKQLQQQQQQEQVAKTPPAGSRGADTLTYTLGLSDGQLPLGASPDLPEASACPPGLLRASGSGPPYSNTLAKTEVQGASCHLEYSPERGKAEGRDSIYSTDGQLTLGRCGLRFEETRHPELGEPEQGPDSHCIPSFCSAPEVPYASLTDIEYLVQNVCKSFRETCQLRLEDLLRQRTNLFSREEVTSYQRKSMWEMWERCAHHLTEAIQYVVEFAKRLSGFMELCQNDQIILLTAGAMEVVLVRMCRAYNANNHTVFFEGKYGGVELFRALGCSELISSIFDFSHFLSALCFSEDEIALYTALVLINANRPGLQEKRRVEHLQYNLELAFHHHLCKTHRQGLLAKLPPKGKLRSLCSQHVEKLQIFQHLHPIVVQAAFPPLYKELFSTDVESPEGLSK
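Compounds are pin-transferred onto Drosophila Schneider cells expressing a copper-inducible Gal4–ROR gamma transactivation domain fusion. After 1 hr, copper sulfate is added to 700 uM final; luciferase is read 20 hr later.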
VP16 counter = Gal4-VP16 reporter inhibition counter-screen | Drosophila S2 Gal4-VP16 UAS-luciferase, luminescence, 20 h | Potency, µM (series often up to 53.6 µM), inactives show at the highest dose activity, negative = inhibition, actives largely listed as inhibitors | actives 3.5% (n = 310,000);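 also: Gal4-VP16 expression switched on by copper sulfate through the metallothionein promoter; potency is read from the fitted curve at half-maximal effect; nearly all actives have a fitted effect of over 50% in size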
TDP1 cell noCPT = qHTS for Inhibitors of human tyrosyl-DNA phosphodiesterase 1 (TDP1): qHTS in cells in absence of CPT; AID 686978, 2013; actives 15% (n = 420,000); Potency, µM (doses to about 46.2 µM), for the others: at the top dose activity change, negative = growth inhibition, actives largely listed as inhibitors; DT40 Tdp1-/- hTDP1 cells, no CPT, ATP luminescence, 48 h; also: potency is read from the fitted curve at half-maximal effect; nearly all actives have a fitted effect of over 55% in size
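Chicken DT40 Tdp1-/- cells stably complemented with human TDP1 were seeded at 400 cells/well with DMSO in place of 20 nM camptothecin. After compound pinning, cells grew at least 48 hr at 37 °C; viability read by CellTiter-Glo luminescence.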
TDP1 cell CPT = DT40-hTDP1 cell growth loss with CPT; AID 686979; actives 12% (n = 420,000); chicken DT40 Tdp1-/-;hTDP1 cells + 20 nM CPT, ATP luminescence, 48 h; Potency, µM (titrated, usually from 46.2 µM), for the others: at the top dose activity change, negative = growth inhibition, actives largely listed as inhibitors; also: potency is read from the fitted curve at half-maximal effect; nearly all actives have a fitted effect of over 55% in size
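Cell growth measured by CellTiter-Glo luminescence after a minimum 48 h, 37 C compound exposure with 20 nM CPT in Tdp1-knockout DT40 cells stably expressing hTDP1, seeded 400/well; qHTS titration format.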
Numbers without * were called inactive; ? = inconclusive; nt = no result shown; [ ] = dose if it differs, or a comment. Rows were chosen to be rich in hits. Some 21% of all compounds tested hit in one or more screens of this group. Unless noted, calls follow the shape of the dose curve; as a rule, active = well fitted curve in the direction sought with a large enough effect; inconclusive = small, poorly fitted or top-dose-only effect, or another doubt; inactive = no such curve, though single readings can be large; an effect the other way counts as inactive or inconclusive. % is scaled to controls: 0 for no effect and ±100 for the full control effect.

SMILES	IL1B secr inh	ELG1 DNA repair	RORgamma inh	VP16 counter	TDP1 cell noCPT	TDP1 cell CPT
COc1ccc(C(=O)CC(=O)c2ccc(F)cc2)cc1	-52.6*	nt	nt	nt	?	-21.6%
CC[C@H]1C2=C3C(CC[C@H]4C(OC)OC[C@](C)([C@@H]34)N(C(=O)OC(C)(C)C)C2)C(CO)C1CO (some centres not stated)	nt	nt	5.1%	9.4%	nt	nt
Cc1ccc(S(=O)(=O)N2CCN(C(=O)CCc3nc4ccccc4c(=O)[nH]3)CC2)c(C)c1	?	-10.0%	nt	nt	?	?
CC(=O)Oc1ccccc1Cn1c(C)c(C(=O)NCc2cccc([N+](=O)[O-])c2)sc1=O	-23.9	nt	nt	nt	20.6µM*	?
Cc1cc(C)c(S(=O)(=O)Nc2cccc(-c3cn4ccccc4n3)c2)c(C)c1	nt	nt	nt	nt	29.1µM*	18.4µM*
O=C(NCCc1ccccc1Cl)c1ccc2c(c1)nc1n2CCOC1	nt	nt	nt	nt	-17.6%	12.0%
CC12CC(NC(=O)N1c1cccc(C(=O)Nc3ncn[nH]3)c1)c1ccccc1O2 (configuration not stated)	-68.0*	nt	0.2%	-0.7%	-3.2%	1.4%
Nc1nnc(SCC(=O)c2ccccc2)s1	1.6	?	-3.0%	-13.8%	1.4%	-20.0%
CN1CC[C@@H]2C(=O)N3CCc4ccc(-c5ccc6c(c5)OCO6)cc4[C@@H]3C[C@@H]21	-16.1	nt	nt	nt	?	18.4µM*
COc1ccc2c(c1)c(C(=O)CN1CCOCC1)c(C)n2C	19.6	3.3%	-11.7%	1.9%	-21.6%	-0.6%
OC1CCC(NC(=S)Nc2ccc(SC(F)F)cc2)CC1 (configuration not stated)	-15.3	?	-27.8%	-2.1%	?	?
COc1ccc(N2C(=NC(=O)c3ccc(Br)cc3)SC3CS(=O)(=O)CC32)cc1 (configuration not stated)	?	3.3%	nt	nt	-20.7%	-11.9%
CC(C)CN1C(=O)c2ccc(C(=O)Nc3nccs3)cc2C1=O	8.0	?	8.91µM*	?	-19.4%	-11.0%
c1cncc(-c2cc(NCc3cccs3)ncn2)c1	nt	nt	7.2%	-14.3%	?	?
COc1ccccc1CNS(=O)(=O)c1ccc(N2CCCCS2(=O)=O)cc1	nt	nt	nt	nt	23.1µM*	?
CCCCN(C(=O)CCC(=O)Nc1cc(C)on1)C(C(=O)NC1CCCC1)c1ccccc1OCC (configuration not stated)	?	1.8%	23.2%	-6.1%	?	?
CCOC(=O)N1CCN(C(=O)COc2ccc(S(=O)(=O)NC(C)C)cc2)CC1	-12.6	1.4%	16.0%	-5.9%	-8.9%	8.5%
CCn1cc(CNCc2cn[nH]c2-c2cc3ccccc3o2)cn1	7.8	-7.9%	28.2%	-11.4%	23.1µM*	18.4µM*
Cc1ccc2cc(CN(Cc3ccco3)C(=S)NCC3CCCO3)c(=O)[nH]c2c1C (configuration not stated)	-25.5	10.3µM*	3.4%	-2.4%	25.9µM*	18.4µM*
Cn1c(=O)c2c(-c3ccc(Br)cc3)n(CCc3ccccc3)cc2n(C)c1=O	nt	nt	nt	nt	?	14.6µM*
CC(C)N(C(=O)N1CCC(c2nc(-c3ccncc3)no2)CC1)C(C)C	-0.3	16.4µM*	29.3%	4.7%	18.4µM*	?
Cc1ccc(C(=O)Nc2c(-c3ccccc3)nc3ccccn23)cc1C	nt	nt	nt	nt	?	-5.9%
NNC(=O)c1c(O)c2cccc3c2n(c1=O)CCC3	-6.3	1.1%	-20.9%	1.7%	1.5%	-2.6%
CC(C)CCNS(=O)(=O)c1ccc(N2CCCCS2(=O)=O)cc1	nt	nt	nt	nt	9.2µM*	11.6µM*
Cc1ccc(S(=O)(=O)N2CCCCC2C(=O)Nc2ccc(N(C)C)cc2)cc1 (configuration not stated)	-28.6	-29.4%	nt	nt	?	-20.5%
SMILES	IL1B secr inh	ELG1 DNA repair	RORgamma inh	VP16 counter	TDP1 cell noCPT	TDP1 cell CPT
O=C1/C(=N\S(=O)(=O)c2cccs2)C([n+]2ccccc2)=C([O-])c2ccccc21	-62.7*	2.59µM*	-0.3%	?	2.31µM*	2.31µM*
COCCOC(=O)c1c(C)oc2ccc(NS(=O)(=O)c3ccccc3)cc12	-5.5	-27.0%	36.9%	1.9%	-22.9%	-3.1%
CC(C)(C)n1nnnc1C(c1ccccc1)N1CCN(c2ncc(C(F)(F)F)cc2Cl)CC1 (configuration not stated)	0.6	nt	nt	nt	?	?
CCn1c(=O)cc(SCC(=O)NCCCN2CCN(c3ccccc3F)CC2)c2ccccc21	-12.4	?	17.0%	-7.4%	?	?
COC(=O)c1ccc(OCC2c3cc(OC)c(OC)cc3CCN2C(=O)c2ccccc2F)cc1 (configuration not stated)	nt	nt	nt	nt	18.4µM*	?
COc1ccc(Cl)cc1NC(=O)c1cc2ccc3ccc(C)[nH]c3c2n1	nt	nt	nt	nt	23.1µM*	?
COC(=O)c1ccc(NC(=O)CCc2c(C)nc3c(c2C)c(=O)n(C)c(=O)n3C)cc1	nt	nt	nt	nt	-16.9%	4.1%
Cc1cc(C)nc(N2CCN(S(=O)(=O)c3ccc(F)cc3)CC2)n1	-5.7	?	43.6%	-4.6%	?	?
CN(C)c1ccc(C(CNC(=O)c2ccccc2)N2CCc3ccccc32)cc1 (configuration not stated)	nt	nt	nt	nt	14.6µM*	7.31µM*
O=C1SC(SCc2ccccc2)=N/C1=C\c1ccco1	-6.6	nt	-9.7%	9.5%	-15.3%	7.8%
CCCSC1=N/C(=C\C=C\c2ccco2)C(=O)S1	-6.9	5.4%	-4.3%	3.9%	18.4µM*	25.9µM*
CCOC(=O)c1ccc(NC(=O)Nc2ncccc2C)cc1	-26.5	?	?	5.3%	6.2%	-21.1%
Nc1nc2cc(S(=O)(=O)N3CCOCC3)ccc2o1	-3.1	2.4%	nt	nt	?	23.1µM*
O=c1cc(-c2ccc(O)c(O)c2)oc2c1ccc1ccccc12	-0.3	?	nt	nt	25.9µM*	16.4µM*
CC(C)(C)NC(=O)C(c1ccccc1F)n1c(=O)c(-c2ccco2)nc2ccccc21 (configuration not stated)	-12.0	nt	nt	nt	?	?
Cc1nc2ccccc2c2c(N)cccc12	2.8	nt	nt	nt	17.8%	14.1%
O=C(Cc1ccccc1)NCC(=O)N1CCN(c2ccccc2F)CC1	15.0	3.5%	18.0%	-3.6%	3.3%	2.0%
Cc1ccc2nc(NC(=O)C3CCCN(S(=O)(=O)c4cccnc4)C3)sc2c1 (configuration not stated)	-12.4	?	?	-9.5%	16.4µM*	23.1µM*

Source: PubChem (National Center for Advancing Translational Sciences (NCATS))
